Where “and” joins values, the source holds several entries; their conditions need not be identical. Equal values may be shown once. Inconclusive results are not listed. Entries that show only a call come without a potency. A structure can be active in one record and inactive in another. Calls of active or inactive are those of the source. The call rests on the fitted dose curve; in most records, active means well fitted curve in the direction sought with a large enough effect in the repeat runs; inconclusive means weak or mixed curves; inactive means no such curve, though single readings can be large; an effect the other way counts as inactive or inconclusive.
Assays:
[1] = qHTS RealTime-Glo MT Cell Viability Assay in HEK293 cells - 16 hour (AID 1224872); further: nearly all actives have a fitted effect of over 50% in size; further: potency means the concentration at half of the fitted maximal effect
Outline: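 HEK293 cells seeded with NanoLuc/prosubstrate reagent, rested 5 h at 37 C, then dosed and kept at 37 C up to 40 h. Nonlytic real-time luminescence from viable cells read at 0, 8, 16, 24, 32 and 40 h.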

[2] = qHTS RealTime-Glo MT Cell Viability Assay in HepG2 cells - 8 hour (AID 1224873); further: nearly all actives have a fitted effect of over 55% in size; further: potency means the concentration at half of the fitted maximal effect
Outline: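 HepG2 cells mixed with RealTime-Glo MT reagents (NanoLuc plus cell-permeant prosubstrate) were seeded at 600 cells/well, incubated 5 h at 37 C/5% CO2, then pinned with compounds in DMSO; nonlytic luminescence tracked viability during 40 h treatment.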

[3] = qHTS RealTime-Glo MT Cell Viability Assay in HEK293 cells - 40 hour (AID 1224874); settings: RealTime-Glo luminescence; max response: stronger effect = lower value; further: nearly all actives have a fitted effect of over 50% in size; further: potency means the concentration at half of the fitted maximal effect
Outline: (§1)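 HEK293 cells mixed with RealTime-Glo reagents (NanoLuc plus cell-permeant prosubstrate) at 600 cells/well, preincubated 5 h at 37 C/5% CO2, then given 23 nL compound in DMSO. Nonlytic luminescence from viable cells was read at 0, 8, 16, 24, 32 and 40 h.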

[4] = A CellTox Green Cytotoxicity Assay to monitor cytotoxicity in HEK293 cells - 24 hour (AID 1224875); further: nearly all actives have a fitted effect of over 45% in size; further: potency means the concentration at half of the fitted maximal effect
Outline: (§2)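 HEK293 cells premixed with CellTox Green dye were seeded at 600 cells/well and left 5 h at 37 C/5% CO2 before pin transfer of 23 nL compound in DMSO. Fluorescence from dye bound to dead-cell DNA was read during 40 h treatment.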

[5] = A CellTox Green Cytotoxicity Assay to monitor cytotoxicity in HepG2 cells - 16 hour (AID 1224876); further: nearly all actives have a fitted effect of over 45% in size; further: potency means the concentration at half of the fitted maximal effect
Outline: (§3)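 HepG2 cells were seeded together with the CellTox Green dye at 600 cells/well, left 5 h at 37 C/5% CO2, then given compounds in DMSO. Fluorescence from dye bound to dead-cell DNA was read repeatedly over 40 h of treatment at 37 C.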

[6] = qHTS RealTime-Glo MT Cell Viability Assay in HepG2 cells - 32 hour (AID 1224877); further: nearly all actives have a fitted effect of over 55% in size; further: potency means the concentration at half of the fitted maximal effect
Outline: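 HepG2 cells (600/well) were dispensed with RealTime-Glo reagents, incubated 5 h at 37 °C, then treated with compounds in DMSO for up to 40 h. Nonlytic NanoLuc luminescence reflecting viable cells was read at each stated time point.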

[7] = A CellTox Green Cytotoxicity Assay to monitor cytotoxicity in HepG2 cells - 40 hour (AID 1224879); further: nearly all actives have a fitted effect of over 40% in size; further: potency means the concentration at half of the fitted maximal effect
Outline: as §3

[8] = qHTS RealTime-Glo MT Cell Viability Assay in HEK293 cells - 0 hour (AID 1224880); further: nearly all actives have a fitted effect of over 45% in size; further: potency means the concentration at half of the fitted maximal effect
Outline: as §1

[9] = A CellTox Green Cytotoxicity Assay to monitor cytotoxicity in HEK293 cells - 32 hour (AID 1224881); further: nearly all actives have a fitted effect of over 40% in size; further: potency means the concentration at half of the fitted maximal effect
Outline: as §2

[10] = A CellTox Green Cytotoxicity Assay to monitor cytotoxicity in HepG2 cells - 24 hour (AID 1224878); further: nearly all actives have a fitted effect of over 45% in size
Outline: as §3

SMILES | Potency [1] | Potency [2] | max response [3] | Potency [4] | Potency [5] | Potency [6] | Potency [7] | Potency [8] | Potency [9] | Potency [10] | Potency [3]
COC(=O)CC(=O)OC | inactive | inactive | 2.65% (inactive) and 1% (inactive) | inactive | inactive | inactive | inactive | inactive | inactive | – | –
C=CN1CCCC1=O | inactive | inactive | 0.332% (inactive) and -7.88% (inactive) | inactive | inactive | inactive | inactive | inactive | inactive | inactive | –
CCCCCCCCCCCCCO | inactive | inactive | 3.82% (inactive) and -0.0255% (inactive) | inactive | inactive | inactive | – | inactive | inactive | inactive | –
Cc1ccc([N+](=O)[O-])c(C)c1 | 38.9 µM (active) and inactive | inactive | -10.8% (inactive) | inactive | inactive | inactive | 17.4 µM (active) and inactive | inactive | 30.9 µM (active) and inactive | inactive | 38.9 µM (active)
O=C(O)CCCC(=O)O | inactive | inactive | -2.98% (inactive) and 4.62% (inactive) | inactive | inactive | inactive | inactive | inactive | inactive | – | –
[O-]/[N+](=N\O)c1ccccc1 | inactive | inactive | 2.42% (inactive) and -11.8% (inactive) | inactive | inactive | inactive | inactive | inactive | inactive | inactive | –
Cc1cccc(Nc2ccccc2C(=O)O)c1C | inactive | inactive | -11.8% (inactive) and 1.92% (inactive) | inactive | inactive | inactive | inactive | inactive | inactive | inactive | –
Cc1ccc(S(=O)(=O)O)cc1C | inactive | inactive | -0.252% (inactive) and 9.18% (inactive) | inactive | inactive | inactive | inactive | inactive | inactive | inactive | –
Clc1ccc(Sc2cc(Cl)c(Cl)cc2Cl)cc1 | inactive | inactive | -26.8% (inactive) and 1% (inactive) | inactive | inactive | inactive | inactive | inactive | inactive | inactive | –
O=Cc1ccccc1C=O | inactive | inactive | 0.419% (inactive) | inactive | inactive | inactive | 21.9 µM (active) and inactive | inactive | inactive | – | –
CC/C=C\C/C=C\C/C=C\CCCCCCCC(=O)O | inactive | inactive | -5.49% (inactive) and 15.2% (inactive) | inactive | inactive | inactive | inactive | inactive | inactive | – | –
CC(C)(Oc1ccc(Cl)cc1)C(=O)O | inactive | inactive | 6.25% (inactive) and 5.25% (inactive) | inactive | inactive | inactive | inactive | inactive | inactive | inactive | –
CN(Cc1cnc2nc(N)nc(N)c2n1)c1ccc(C(=O)N[C@@H](CCC(=O)O)C(=O)O)cc1 | inactive | inactive | – | inactive | inactive | inactive | inactive | inactive | inactive | inactive | 49 nM (active) and 53.5 nM (active)
C1COCCN1 | inactive | inactive | -0.365% (inactive) and -12.5% (inactive) and 10.6% (inactive) | inactive | inactive | inactive | inactive | inactive | inactive | inactive | –
CC(=O)OC(C)C | inactive | inactive | -9.76% (inactive) and -7.44% (inactive) | inactive | inactive | inactive | inactive | inactive | inactive | inactive | –
Oc1c(Cl)ccc(Cl)c1Cl | inactive | inactive | -14% (inactive) and -18.1% (inactive) | inactive | inactive | inactive | inactive | inactive | inactive | inactive | –
c1ccc2cc3ccccc3cc2c1 | inactive | inactive | 1.77% (inactive) and 23.2% (inactive) | inactive | inactive | inactive | inactive | inactive | inactive | inactive | –
CC1(C)C(C=C(Cl)Cl)C1C(=O)OCc1cccc(Oc2ccccc2)c1 (stereo unspecified) | inactive | inactive | -20.8% (inactive) and -17.3% (inactive) | inactive | inactive | inactive | inactive | inactive | inactive | – | –
ClC/C=C/CCl | inactive | inactive | 18.6% (inactive) and 9.13% (inactive) | inactive | inactive | inactive | inactive | inactive | inactive | inactive | –

SMILES | Potency [1] | Potency [2] | max response [3] | Potency [4] | Potency [5] | Potency [6] | Potency [7] | Potency [8] | Potency [9] | Potency [10] | Potency [3]
CC[C@]12CCCN3CCc4c(n(c5ccccc45)[C@@](O)(C(=O)OC)C1)[C@@H]32 | inactive | inactive | -23.5% (inactive) | inactive | inactive | inactive | inactive | inactive | inactive | inactive | –
c1ccc2c(c1)[nH]c1ccccc12 | inactive | inactive | -8.89% (inactive) | inactive | inactive | inactive | – | inactive | inactive | inactive | –
Cc1ccc(N)c([N+](=O)[O-])c1 | inactive | inactive | 2.67% (inactive) and 2.77% (inactive) | inactive | inactive | inactive | inactive | inactive | inactive | inactive | –
CC1(C)OC(=O)NC1=O | inactive | inactive | -4.09% (inactive) and 7.44% (inactive) | inactive | inactive | inactive | inactive | inactive | inactive | inactive | –
C=CCCCCCCCCCC | inactive | inactive | 3.4% (inactive) and -2.24% (inactive) | inactive | inactive | inactive | inactive | inactive | inactive | inactive | –
CCOC(=O)C(C)Oc1ccc(Oc2cnc3cc(Cl)ccc3n2)cc1 (stereo unspecified) | 20 µM (active) and 20.5 µM (active) | inactive | -24.7% (inactive) | inactive | – | inactive | inactive | inactive | inactive | inactive | 44.7 µM (active)
Cc1ccc2c(c1)C(=O)OC2=O | inactive | inactive | 5.67% (inactive) and 0.571% (inactive) | inactive | inactive | inactive | inactive | inactive | inactive | – | –
COc1ccc2nc(N)sc2c1 | inactive | inactive | 7.94% (inactive) | inactive | inactive | inactive | inactive | inactive | inactive | inactive | –
CC(=O)[C@@]1(O)CC[C@H]2[C@@H]3C[C@H](C)C4=CC(=O)C=C[C@]4(C)[C@@]3(F)[C@@H](O)C[C@@]21C | 38.9 µM (active) and inactive | inactive | -3.14% (inactive) | inactive | inactive | inactive | inactive | 5.49 µM (active) and 3.01 µM (active) | inactive | inactive | 19.5 µM (active)
CCCCCC1C(=O)CCC1CC(=O)OC (stereo unspecified) | inactive | inactive | 0.863% (inactive) and -10.7% (inactive) | inactive | inactive | inactive | inactive | inactive | inactive | – | –
O=C1OC2(c3ccccc31)c1cc(I)c(O)c(I)c1Oc1c2cc(I)c(O)c1I | 49.1 µM (active) and inactive | 39 µM (active) | -20.2% (inactive) | 12 µM (active) [middle of 4 runs] | 11.8 µM (active) [middle of 4 runs] | 39 µM (active) and 24.8 µM (active) and 29.8 µM (active) | 13.3 µM (active) [middle of 4 runs] | 5.56 µM (active) [middle of 4 runs] | 11.8 µM (active) [middle of 4 runs] | – | 49.1 µM (active)
C[N+](C)(C)CCO | inactive | inactive | 15.9% (inactive) and 6.06% (inactive) | inactive | inactive | inactive | inactive | inactive | inactive | inactive | –
C=CC(=O)OCCCC | inactive | inactive | 6.68% (inactive) and 3.94% (inactive) | inactive | inactive | inactive | inactive | inactive | inactive | – | –
CCCCCCCCCCC(CO)CCCCCCCC (stereo unspecified) | inactive | inactive | 5.36% (inactive) and 2.58% (inactive) | inactive | inactive | inactive | inactive | inactive | inactive | – | –
CCCN1C=CN(C)C1 | inactive | inactive | -1.14% (inactive) and -1.07% (inactive) | inactive | inactive | inactive | inactive | inactive | inactive | inactive | –
CC(C)[N+](C)(CCOC(=O)C1c2ccccc2Oc2ccccc21)C(C)C | inactive | inactive | -23.6% (inactive) and -15.1% (inactive) | inactive | inactive | inactive | inactive | inactive | inactive | inactive | –
CC(C)(C)c1cccc(C(C)(C)C)c1O | 38 µM (active) and inactive | inactive | 1.57% (inactive) | – | inactive | inactive | inactive | inactive | 53.7 µM (active) and inactive | inactive | 21.4 µM (active)
CC(=O)O[C@]1(C(C)=O)CC[C@H]2[C@@H]3C=C(Cl)C4=CC(=O)CC[C@]4(C)[C@H]3CC[C@@]21C | 21.8 µM (active) | inactive | – | inactive | inactive | inactive | inactive | 2.18 µM (active) and 1.69 µM (active) | inactive | inactive | 21.8 µM (active) and 10.7 µM (active)
